This assay can be described thus: Vero 76 cell cytotoxicity, dose response, cytotoxicity control for VEEV inhibitor project, set 9 (AID 651930).

The values below come from PubChem BioAssay AID651930 (Southern Research Specialized Biocontainment Screening …, 2012).

Unmarked numbers belong to inactive results. The source made the active and inactive calls. How the calls were made is not given here.

As to `O=c1nc(Nc2ccc(OCc3ccccc3)cc2)sc2ncccc12`, the result was inactive.
Same read-out and setting: then `CCN1CCN(Cc2nc3ccc(S(=O)(=O)O)cc3c(=O)n2-c2ccccc2)CC1`, with “inactive”.
As to `COc1ccc(NC(=O)c2cc([N+](=O)[O-])ccc2N=C2CN(C)CCN2C)cc1`, the viability (commonly a per cent measure of how many cells are alive, often set against a control) was 90.4% [at 5 µM].
Regarding `CCN1CCN(Cc2nc3ccc([N+](=O)[O-])cc3c(=O)n2-c2ccccc2F)CC1`, the result was inactive.
Consider `CN1CCN(C)C(=Nc2ccc(C#N)cc2C(=O)Nc2cccc(F)c2)C1`, for which the molecule was classed as inactive.
Still for that read-out and setting: then `CCN1CCN(Cc2nc3ccc(C#N)cc3c(=O)n2-c2ccccc2)CC1`, with “inactive”.
Same read-out and setting: then `CCN1CCN(Cc2nc3ccc(-c4nn[nH]n4)cc3c(=O)n2-c2ccccc2)CC1`, with “inactive”.
As for `CCN1CCN(Cc2nc3c([N+](=O)[O-])cccc3c(=O)n2-c2ccccc2)CC1`, the outcome was inactive.
The same measure, in the same setting: then `CCN1CCN(Cc2nc3ncccc3c(=O)n2-c2ccccc2)CC1`, with “inactive”; and `CCN1CCN(C)CC1=Nc1ccc([N+](=O)[O-])cc1C(=O)Nc1ccccc1`, with “inactive”.
The same measure, in the same setting: then `O=c1nc(Nc2ccc(CCc3ccccc3)cc2)sc2ncccc12`, with “inactive”; and `CCN1CCN(Cc2nc3ccc([N+](=O)[O-])cc3c(=O)n2-c2ccccc2)CC1`, with “inactive”.
The same measure, in the same setting: to `COc1ccc(-n2c(CN3CCNCC3)nc3ccc([N+](=O)[O-])cc3c2=O)cc1` belongs “inactive”; to `COc1ccc(Nc2nc(=O)c3cccnc3s2)cc1`, “inactive”.
Regarding `O=c1nc(Nc2ccc(OCc3ccccc3)cc2)sc2ncc([N+](=O)[O-])cc12`, the result was inactive.
The same measure, in the same setting: to `COc1cccc(-n2c(CN3CCNCC3)nc3ccc([N+](=O)[O-])cc3c2=O)c1` belongs “inactive”.
On the same count and under the same terms, to `CCN1CCN(Cc2nc3ccc([N+](=O)[O-])cc3c(=O)n2C)CC1` belongs “inactive”.
The same measure, in the same setting: to `CCN1CCN(C(c2nc3ncc([N+](=O)[O-])cc3c(=O)n2-c2ccccc2)C(c2nc3ncc([N+](=O)[O-])cc3c(=O)n2-c2ccccc2)N2CCN(CC)CC2)CC1` (stereo not given) belongs “inactive”; to `CCN1CCN(Cc2nc3ncc([N+](=O)[O-])cc3c(=O)n2-c2ccccc2)CC1`, “inactive”; to `CNCCCN(C)Cc1nc2ccc([N+](=O)[O-])cc2c(=O)n1-c1ccccc1`, “inactive”.
